This passage reports PBM binding z-score results from the supplement of paper PMC6555819.

The experiment deals with VDR:RXRa (NR concentration 270 nM, RXRa partner concentration 90 nM). Description: PBM binding z-score (relative to random genomic background probes); higher = stronger binding; sequences stand for … in GC…GCGATTGACAGCGTAGAATGAAGG
The protocol: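 Protein-binding microarray (Agilent 4x180K custom design, double-stranded 60-nt probes: 5' GC cap, 34-nt variable region, 24-nt constant primer region; full probe sequence given). Purified or IVT nuclear receptor:RXRα heterodimers (3:1 NR:RXRα, mostly 270:90 nM) or homodimers were incubated for 1 h in PBS with 2% milk and no ligand, then detected with Alexa488 antibodies. Fluorescence from o1-orientation probes (~5 replicates averaged) was converted to z-scores against 500 random hg19 background probes. Variable regions are seed direct-repeat (DR0–DR5) sites, all their single-nucleotide variants and half-site ablations.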
Regarding CGTCCAACGTCAAAGGTCAGTGAAGAGATGACGG, the PBM binding z-score was found to be 2.8.
TCTCGGAGGACACGAAAGGTCAGAGCCCGACATC yielded a PBM binding z-score of 3.26.
As to TCTAGTTGGTCACGGAGGTGACACACGACGGGTA, the PBM binding z-score turned out to be 1.59.
For CAAACTAGGTCAAAGAGGTCAAAGTCCGTGCGTA the value was 7.75; for CGAACTAGTTCATCCAGGACAGTGAATACATTGA, 2.23; for GGGACGAGGGCAAAGTTGATAGCATCTGTCGACG, 1.47.
For the sequence TCGAGTAGTTTAGTCGGGGCATTCAGCCAACATA, the PBM binding z-score turned out to be 0.157.
TCTTGTAGATCAAAGGTTAAGGAAGCCGAAGCCT came in with a PBM binding z-score of 1.59.
For CCTATTAGTTGACCATAAGGGCATCCGAAGCTCG the value was 0.862.
ATATGTAGGTTGAGGGTCATTCAGGTTGGTTCGC displayed a PBM binding z-score of 4.78.
For GGAACGAGGGCATTCCAGTTGATAGCATGGCGAT the value was 2; for TCAGACAGGTGAAGGTAACTGAGGTACGCAGTCG, 0.737; for CCTTACGGGTCAAGGATATAGCACGGGTGGTACG, 2.65.
The sequence CCAGACCGGTGAGAAGGTAACTCAGCCTCGATTA showed a PBM binding z-score of -0.163.
Take GCTGCTAGGTCAACTGATGGTCAGCTTAAGCTCG: the PBM binding z-score was determined as 1.62.
To ACTCGGAGGACAAAGGTCAGATCTACGCCAGTGA belongs 3.49.
For GCTAGCAGGCCATTTGGGTGACTCAATGACGGGC the value was -0.749; for CCTTACGGGTCACTGACAGGTTATACCATTTGGA, 3.9; for ATCACTAGGTAAGACTCAGTTCAGTGAAGAACGC, 0.53.
The sequence CGTCCAAGCTCATAGGAGGTCAGTGAAGACAGAT registered a PBM binding z-score of 1.69.
For CCTGCCAGGTCAATGGTCAGCTAAAGCAGCTCGC the value was 1.5; for TCTTGTAGATCAATAGAGGTGAAGAAAGTGCGCT, 0.991; for ATCTCTAGGTAAGACTCAGTACAGTGAAGAACGC, 0.435.
To CCTAGTTGGGCAAGGTCACACACGCTATAGGTAC belongs 3.84; to CAAACTAGGTCAAGAGGTCGAAGTCCGCTTCCCG, 4.04; to CAAACTAGGTCACGAAAGGTTAAAGTCGAATGAC, 5.27.
TCGAGTAGGTGACCAATGGGGCATTCAGCTTTCT gave a PBM binding z-score of -0.154.
For TGAACGAGGTTATAAGATCAGGGAACGTTGCAAA, the PBM binding z-score worked out at 0.923.
Take CGAACTAGGTGAAGGACAGTGAATCTCCGCACGC: the PBM binding z-score was -0.403.
For TCATTTAGGTAAAGGTGAAAGTCGAACGATATGA the value was 1.23.
For ATCGAAAGGCCGAGGTGAGTATAGAGAAAGGGAA the value was -0.47; for GCTAGCGGGCCATTTGGGTCACTCAATGACGGGC, 0.753; for CAAACTAGGTCTAGAGGTCAAAGTCCGCTTCCCG, 4.93.
For TCATATAGGTATACAGGTGAAAGTCCGTAAGTTA the value was 1.07.
Sequence GGTACAGGGTCAGCTAGAGGCCAGAGTATGGAAA showed a PBM binding z-score of 3.29.
For ATTACAGGGTCATCGTAGGCCAGAGTACGCACAG the value was 5.39.
The sequence GCTGCTAGGTCAGGTTGGTCAGCAAACGGGTACG yielded a PBM binding z-score of 0.616.
To ACCTCTAGGTAAAGATAGTTCAGTGAATGCAAAT belongs 0.302; to CAAACTAGGTCACGAAAGGTCGAAGTCGAATGAC, 5.72; to GCTCGGACGACAAGGTCAGAGCTTTGTCCGTAGA, 1.4.
